The source of these data is PubChem BioAssay (Tox21).

Results filed as inconclusive are left out. Values without a mark were called inactive. Calls follow the shape of the dose curve; as a rule, active = well fitted cell-killing curve with a large enough effect in the repeat runs; inconclusive = weak or mixed curves, or effect the other way; inactive = no such curve, though single readings can be large or run the other way.
% is scaled to controls: 0 for no effect and ±100 for the full control effect.

The experiment can be described thus: qHTS assay to identify small molecule agonists of the RXR signaling pathway - cell viability counter screen (AID 1159529). Also: nearly all actives have a fitted effect of over 50% in size. The note with it: RXR-alpha-bla HEK293T viability, CellTiter-Glo, 16 h; series mostly up to 76.8 µM; activity change, negative = cytotoxicity: at the top concentration. From the text: National Center for Advancing Translational Sciences [NCATS]
NIH Chemical Genomics Center [NCGC]
U.S. Environmental Protection Agency [EPA]
National Institutes of Environmental Health Sciences [NIEHS]
National Toxicology Program [NTP]
U.S. Food and Drug Administration [FDA]
The Retinoid X receptor (RXR), a nuclear hormone receptor expressed in liver, spleen, placenta, epidermis, central nervous system. These receptors are able to form homo and heterodimers with other nuclear receptors and due to this heterodimerizing ability, RXR functions as master regulators producing diverse physiological effects. Three subtypes of RXR exist; alpha, beta and gamma. Retinoid X receptor alpha (RXR-alpha) has potential roles in metabolic signaling pathways, skin alopecia, dermal cysts, cardiac development, insulin sensitization etc. Therefore screening environmental chemicals on RXR-alpha signaling can be used for the studies focused on such therapeutic applications. For quantification of RXR-alpha ligands signaling, GeneBLAzer RXR alpha-UAS-bla HEK 293T (Life Technologies, Carlsbad, CA) cells containing a beta-lactamase reporter-gene under control of Retinoid X receptor-alpha response element were used to screen Tox21 10K library. The cytotoxicity of the Tox21 compound library against the RXR-alpha HEK 293T cell line was tested in parallel by measuring cell viability using CellTiter-Glo assay (Promega Corporation, Madison, WI) in the same wells.
Tox21 Assay Protocol Summary:
RXR-alpha HEK 293T cells were dispensed at 2,000 cells/6 uL of assay medium containing 2% charcoal-stripped FBS using a Multidrop Combi (ThermoFisher Scientific, Waltham, MA) dispenser. The assay was performed in black wall/clear-bottom 1536-well plates (Greiner Bio-One North America Inc. Monroe, NC). Tetraoctyl ammonium bromide was used as a positive control in the cytotoxicity screen. After the assay plates were incubated at 37 C and 5% CO2 for 5 hr, 23 nL of compounds dissolved in DMSO, positive control or DMSO only were transferred to the assay plate by a Pintool station (Kalypsys, San Diego, CA). The assay plates were incubated at 37 C and 5% CO2 for 16 hr. One uL of LiveBLAzer B/G FRET substrate (Life Technologies) was added using a Flying Reagent Dispenser (FRD) (Aurora Discovery, San Diego, CA) and the plates were incubated at room temperature for 2 hr. Fluorescence intensity (405 nm excitation, 460/530 nm emission) was measured using an Envision plate reader (PerkinElmer, Shelton, CT). For cytotoxicity, 4 uL/well of CellTiter-Glo reagent was added into the assay plates using an FRD. After 30 min incubation at room temperature, the luminescence intensity was measured using a ViewLux plate reader (PerkinElmer).
As to `Cc1cccc(Nc2ccncc2S(=O)(=O)NC(=O)NC(C)C)c1`, the “activity change, negative = cytotoxicity” value is 26% [at 35.3 µM]. The figure for `O=C(O)c1ccc(OCCN2CCCCC2)cc1` is -0.0745% [at 35.3 µM]; for `CCCCCCCC[Si](OCC)(OCC)OCC` it is -6.8%. The figure for `CC(=O)N1CCN(c2ccc(O)cc2)CC1` is 0.179% [at 35.3 µM]; for `CC1(N)CCC(C(C)(C)N)CC1` (stereo not given) it is -18.2%. Consider `OC(CCN1CCCCC1)(c1ccccc1)c1ccccc1`, for which the “activity change, negative = cytotoxicity” value is -1.59% [at 35.3 µM]. As for `CC(=O)Nc1ccc(C)cc1`, the “activity change, negative = cytotoxicity” value is -0.315%. With `Nc1cc(Cl)cc(S(=O)(=O)O)c1O`, the “activity change, negative = cytotoxicity” value is 1.06%. In the case of `c1ccccc1`, the “activity change, negative = cytotoxicity” value was -1.51%. The same measure for `Cc1cccc(NC(=S)N(C)C)c1`: 5.38%; for `CC(C)(C)c1ccc(C=O)cc1`: 7.25%; for `Nc1c(NC/C=C\COc2cc(CN3CCCCC3)ccn2)c(=O)c1=O`: 0.401% [at 15.8 µM]. Turning to `CC(C)CCCC(C)CC=O` (stereo not given), the “activity change, negative = cytotoxicity” value is 3.38%. The same measure for `COC(OC)C(C)c1ccccc1` (stereo not given): -10.5%; for `NS(=O)(=O)c1cc2c(cc1Cl)NC(CC1CCCC1)NS2(=O)=O` (stereo not given): 4.75% [at 35.3 µM]; for `O=S(=O)(O)SSS(=O)(=O)O`: 1.15%.

Turning to `O=C(O)CCNC(=O)c1ccccc1`, the “activity change, negative = cytotoxicity” value was 0.133% [at 35.3 µM].

In the case of `Cc1nc([N+](=O)[O-])cn1-c1ccc([N+](=O)[O-])cc1`, the “activity change, negative = cytotoxicity” value is -0.733% [at 35.3 µM]. `CC(C)COC(=O)CCCCC(=O)OCC(C)C`: the “activity change, negative = cytotoxicity” value is -1.91%. The same measure for `CC(=O)c1ccc(OCC(=O)N2CCCCC2)cc1`: 3.92% [at 35.3 µM]. Take `CCCCCCCCCCCCCCCCCCN(C)C`: the “activity change, negative = cytotoxicity” value is 5.11% [at 35.3 µM]. For the molecule `Cc1ccccc1C`, the “activity change, negative = cytotoxicity” value was 8.83%.

Turning to `CC(C)CCO`, the “activity change, negative = cytotoxicity” value was 8.19%.

For `CC(=O)OC[C@H]1O[C@@H](OC(C)=O)[C@H](OC(C)=O)[C@@H]1OC(C)=O`, the “activity change, negative = cytotoxicity” value was 5.64% [at 35.3 µM]. As to `CC(C)COC(=O)CC(C(=O)OCC(C)C)S(=O)(=O)O` (stereo not given), the “activity change, negative = cytotoxicity” value was -7.97%. The same measure for `C/C=C(\C)C(=O)OCC/C=C\CC`: 18.4%; for `CC(=O)Nc1ncc([N+](=O)[O-])s1`: 0.0731% [at 35.3 µM]; for `CCOC(=O)CCCCCCCCC(=O)OCC`: -5.28%. `Cc1ccc(C(=O)C(=O)O)cc1C`: the “activity change, negative = cytotoxicity” value is -3.38% [at 35.3 µM]. For the molecule `NCCc1ccn[nH]1`, the “activity change, negative = cytotoxicity” value was -10.9% [at 35.3 µM].

Regarding `CCCO`, the “activity change, negative = cytotoxicity” value was -3.77%. Consider `CC(C)C(=O)c1ccccc1`, for which the “activity change, negative = cytotoxicity” value is 14.2%. In the case of `CCCCCC(=O)OCC`, the “activity change, negative = cytotoxicity” value was -0.0555%. Regarding `Nc1cc(C(=O)O)ccc1Cl`, the “activity change, negative = cytotoxicity” value is 2.82%. `C=CCOCC(O)CCl` (stereo not given): the “activity change, negative = cytotoxicity” value was 6.65%.

`Cc1ccccc1C(=O)N1CC/C(=N\OS(=O)(=O)O)c2ccc(Cl)cc21`: the “activity change, negative = cytotoxicity” value is 1.37% [at 35.3 µM].

With `C[C@H]1O[C@H](O[C@H]2[C@H](O)[C@@H](O)[C@@H](O[C@H]3[C@H](O)[C@@H](O)[C@H](O)O[C@@H]3CO)O[C@@H]2CO)[C@H](O)[C@@H](O)[C@@H]1N[C@H]1C=C(CO)[C@@H](O)[C@H](O)[C@H]1O`, the “activity change, negative = cytotoxicity” value is 3.57% [at 35.3 µM]. The same measure for `Cc1ccc(S(=O)(=O)NC(=O)NC2CCCCCCC2)cc1`: 16.4% [at 35.3 µM]. As to `CCC(CO)CO`, the “activity change, negative = cytotoxicity” value was 1.68%.

For the molecule `CCOC(=O)C(C)(C)C`, the “activity change, negative = cytotoxicity” value is 2.74%.
